Hits are enriched below; roughly 4.1% of the tested compounds scored in any of these assays.
hcDAF12 agonist: activators of H. contortus DAF-12 nuclear receptor | HEK293 hcDAF-12 lit1-tk-luc reporter, luminescence; 0% DMSO, 100% Δ7-dafachronic acid | activation, % at 6.8 µM | 370,000 compounds, 1.4% hits;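 active = activation above the mean of all tested compounds plus 3 SD, cut at about 5.5% in these data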
DAX1 inh-1: blocks DAX1 repression of SF-1 activated StAR promoter | HEK293T StAR-luciferase reporter, SF-1/DAX-1 repression relief | inhibition, % at 6.8 µM | 370,000 compounds, 1.1% hits | AID 652010;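 active = inhibition above the mean over all tested compounds plus 3 SD, cut at about 3.6% in these data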;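 also: higher inhibition means more luminescence from relief of DAX-1 repression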
hgDAF12 agonist: agonists of H. glycines DAF-12 nuclear receptor | HEK293 GAL4-hgDAF12 UAS-luciferase reporter, agonist luminescence; normalized to butyrate control | activation, % at 6.8 µM | 370,000 compounds, 1.8% hits | AID 687014;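 active = activation above a cutoff set at the mean of all screened compounds plus 3 SD, cut at about 10% in these data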
DAX1 inh-2: NR0B1 (DAX1) inhibition; P51843; HEK293 Gal4-DAX1 luciferase reporter, luminescence; inhibition, % at 6.75 µM; 340,000 compounds, 0.99% hits; AID 504766;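 active = inhibition above the mean over all tested compounds plus 3 SD, cut at about 4.2% in these data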;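 also: inhibition shows as a rise in luminescence from relieved DAX1 repression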
Target sequence (P51843 207-470 limits assumed): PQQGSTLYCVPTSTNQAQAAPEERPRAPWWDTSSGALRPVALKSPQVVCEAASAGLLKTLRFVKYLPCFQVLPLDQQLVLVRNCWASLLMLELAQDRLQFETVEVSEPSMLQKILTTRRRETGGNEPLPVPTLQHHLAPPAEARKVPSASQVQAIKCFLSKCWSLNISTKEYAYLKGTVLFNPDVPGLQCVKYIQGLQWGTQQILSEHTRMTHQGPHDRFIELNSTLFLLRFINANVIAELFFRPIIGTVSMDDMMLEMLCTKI
ssDAF12 agonist: activators of S. stercoralis DAF-12 nuclear receptor | HEK293 ssDAF-12/GRIP1 lit1-tk-luc reporter, luminescence; % of 3 µM dafachronic acid response | activation, % at 6.8 µM | 370,000 compounds, 1% hits | AID 652126;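 active = activation above the mean over all tested compounds plus 3 SD, cut at about 0.9% in these data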
hgDAF12 ag: confirmation of H. glycines DAF-12 agonists; shares compounds with hgDAF12 agonist; HEK293 GAL4-hgDAF12 luciferase reporter, agonist mode; percent of butyrate response; activation, % at 6.8 µM; 3,300 compounds, 80% hits;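 active = mean activation over triplicate wells above the hit cutoff derived from the earlier primary screen, cut at about 11% in these data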
LXR ag 2: activates human LXR-beta, counter-screen for DAF-12 agonists | 3,300 tested, under 10 active | activation, % at 6.8 µM | AID 743051 | HEK293 Gal4-LXR luciferase reporter, 24 h | shares compounds with hgDAF12 agonist;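 active = mean activation of the triplicate above a set limit carried over from the primary screen, none filed active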
Large screens that a line does not name were inactive (follow-up assays come after a bar, where shown); ! = not active in a repeat.

COc1cc(SC)ccc1C(=O)NCCOc1ccc(F)cc1	hgDAF12 agonist 17 | hgDAF12 ag inactive | LXR ag 2 inactive
Cc1cc(C(=O)CSc2nnnn2C)c(C)n1-c1cccc(F)c1	hgDAF12 agonist 14 | hgDAF12 ag 15 | LXR ag 2 inactive
Cc1cc(Cl)n2ncc(-c3ccccc3)c2n1	none
CCCCN(CC)CCNC(=O)c1cc2c(C)nc3ccccc3c2o1	hgDAF12 agonist 17.4 | hgDAF12 ag inactive | LXR ag 2 inactive
NC(=O)c1ccc(NC(=O)COC(=O)c2cc3c(s2)CCC3)cc1	none
O=C(COC(=O)c1ccccc1O)Nc1ccc2ccccc2c1	none
O=C(NCC(=O)N1CCCCCC1)c1ccc(Cl)cc1	none
Cc1sc(NC(=O)C2C3CCC(O3)C2C(=O)O)nc1-c1ccc(CC(C)C)cc1 (centres undefined)	hgDAF12 agonist 18 | hgDAF12 ag inactive | LXR ag 2 inactive
CCCCOc1ccc(C(=O)n2ccc3ccc(-c4ccc5ccn(Cc6cccc(C(=O)OC)c6)c5c4)cc32)cc1	none (no result: DAX1 inh-2)
COc1ccccc1Cc1c(-c2ccc(Cl)cc2)nc2ccc(C)cn12	hcDAF12 agonist 6.1, hgDAF12 agonist 14, ssDAF12 agonist 1.2 (no result: DAX1 inh-2) | hgDAF12 ag 15 | LXR ag 2 inactive
CCOC(=O)[C@@]12CCC3=C1N(CCC3)C(=O)[C@H](CC(=O)NCc1cccc(C(F)(F)F)c1)C2	none (no result: DAX1 inh-2)
COc1ccccc1-c1cccc2c3c([nH]c12)[C@@H]1C[C@H]2[C@@H](C(=O)N1CC3)[C@H](C)ON2C	none (no result: DAX1 inh-2)
COc1ccc2cc(CCNC(=O)c3cccs3)c(=O)[nH]c2c1	DAX1 inh-1 4.0, hgDAF12 agonist 15 | hgDAF12 ag 11 | LXR ag 2 inactive
C[N+]1=C(N)NC2=C3CCCCC3n3c(=O)n(-c4ccccc4)c(=O)n3C2C1 (centres undefined)	none (no result: DAX1 inh-2)
CC1(c2nnnn2C2CCCCC2)CCCC(=O)N1CCc1ccc(O)cc1 (centres undefined)	none (no result: DAX1 inh-2)
COC(=O)Nc1ccc2c(c1)N(C(=O)CCN1CCN3CCCC3C1)c1ccccc1CC2 (centres undefined)	hgDAF12 agonist 18! | hgDAF12 ag inactive | LXR ag 2 inactive
COc1ccc(C(=O)Nc2ccc(SC(F)F)cc2)cc1	hgDAF12 agonist 15 | hgDAF12 ag 12 | LXR ag 2 inactive
C[C@H]1COc2cc(Br)ccc2S(=O)(=O)N1Cc1cn(CCC2OCCCO2)nn1	none (no result: DAX1 inh-2)
O=C(NNC(=O)C1CC=CCC1C(=O)O)c1cccs1 (centres undefined)	hgDAF12 agonist 17.4 | hgDAF12 ag inactive | LXR ag 2 inactive
O=C(NCc1ccccc1)Nc1ccccc1C(=O)N1CCCC1	none (no result: DAX1 inh-2)
Cc1cc(NC(=O)c2ccccc2)ncc1NC(=O)c1cccs1	none
Cc1ccc(-c2nc(C#N)c(NCc3ccco3)o2)cc1	hgDAF12 agonist 14.5 | hgDAF12 ag 16.3 | LXR ag 2 inactive
Cc1cc2c(c(=O)o1)[C@@]1(C(=O)N(C)c3cc(Br)ccc31)C1=C(CCCC1=O)O2	none (no result: DAX1 inh-2)
Cc1cc(C(=O)NC2=NCCS2)cs1	hgDAF12 agonist 17 | hgDAF12 ag 15 | LXR ag 2 inactive
CCCNC(=O)c1noc2c1CCc1cc(OC)ccc1-2	DAX1 inh-1 3.8, hgDAF12 agonist 16 | hgDAF12 ag 13 | LXR ag 2 inactive
O=C(O)c1cc(OCc2ccccc2)cc(OCc2ccccc2)c1	none
CCN1CCCCC(NC(=O)c2ccccc2C)C1=O (centres undefined)	none (no result: DAX1 inh-2)
COCCCn1cnc2oc3nc4ccccc4nc3c2c1=O	hgDAF12 agonist 14.7 | hgDAF12 ag 19.2 | LXR ag 2 inactive
COCCCN=C1NN=C(c2cc(C)n(Cc3ccco3)c2C)CS1	hgDAF12 agonist 15, ssDAF12 agonist 1.6 | hgDAF12 ag inactive | LXR ag 2 inactive
Cc1ccsc1/C=N/NC(=O)c1sccc1C	hcDAF12 agonist 7.2, DAX1 inh-1 3.7, hgDAF12 agonist 13.3, ssDAF12 agonist 1.6 | hgDAF12 ag 17.5 | LXR ag 2 inactive
O=C(Nc1ccc(N2C(=O)CC3(CCCCC3)C2=O)c(Cl)c1)c1ccccn1	none (no result: DAX1 inh-1, DAX1 inh-2)
COC(=O)c1ccc(COc2ccc(/C=N/Nc3cccc(C(=O)O)c3)cc2)cc1	hgDAF12 agonist 17, ssDAF12 agonist 1.4 | hgDAF12 ag 13 | LXR ag 2 inactive
